PubChem BioAssay (NCATS)
A number with no mark means an inactive call. Records with an inconclusive call do not appear. Where a call stands in place of a potency, no number is given. Activity calls are given as the source filed them. Calls come from the whole dose curve; as a rule, active = well fitted curve in the direction sought with a large enough effect; inconclusive = small, poorly fitted or top-dose-only effect, or another doubt; inactive = no such curve, though single readings can be large; an effect the other way counts as inactive or inconclusive.

Key:
[1] = Primary fluorescence-based thiol-reactive (MSTI) qHTS assay for identification of artifact compounds. (AID 1845221); note: nearly all actives have a fitted effect of over 65% in size; note: potency is the fitted concentration of half-maximal effect
In short: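 Probe: MSTI 4 uM, PBS pH 7.4, 2% DMSO. Incubation 1 h, RT, light-protected. Readout fluorescence 525/598 nm.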

[2] = tested on: Nanoluciferase (engineered Oplophorus gracilirostris luciferase); experiment: Primary Nanoluciferase (NLuc) qHTS assay for identification of artifact compounds. (AID 1845222);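 note: NLuc secreted into diluted conditioned medium of S16 cells; series mostly up to about 54 µM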
In short: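 Concentration-response data were obtained by luminescence after 5 min with Nano-Glo substrate at 1:100. The enzyme was diluted S16 NLuc-expressing cell medium, preincubated with compound for 15 min at RT. Curves were fitted with a 4-parameter Hill model.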

[3] = Primary redox qHTS assay for identification of artifact compounds. (AID 1845223)
In short: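 Redox-cycling detection via DTT (250 uM final) oxidation coupled to Amplex Red (25 uM)/HRP (250 mU/mL) in HBSS. 15 min preincubation plus 30 min after DTT, room temperature. Ex/Em 525/598 nm; 4-parameter Hill fit against DMSO and 10 uM DA3003.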

[4] = target: Cytochrome P450 3A4 (Homo sapiens) (UniProt P08684); experiment: qHTS for inhibitors of CYP3A4 against the NCATS DSHEA and TCM libraries (AID 1919971); note: potency is the fitted concentration of half-maximal effect
In short: (§1)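 Each CYP isoform and its pro-luciferin substrate, at isoform-specific final concentrations, were preincubated 15 min at RT with substances. NADPH regeneration solution (1x) started a 30-45 min reaction, and P450-Glo luminescence was read.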

[5] = target: Cytochrome P450 2D6 (Homo sapiens) (UniProt P10635); experiment: qHTS for inhibitors of CYP2D6 against the NCATS DSHEA and TCM libraries (AID 1919972)
In short: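 CYP2D6 enzyme with pro-luciferin substrate in manufacturer buffer (typically 100 mM KPO4), preincubated 15 min RT with substances (most at 19.5 nM upward); NADPH regeneration system (1x) started 30–45 min RT reaction; P450-Glo luminescence read after 30 min; quinidine as intraplate control.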

[6] = target: Cytochrome P450 2C9 (Homo sapiens) (UniProt P11712); experiment: qHTS for inhibitors of CYP2C9 against the NCATS DSHEA and TCM libraries (AID 1919973); note: potency is the fitted concentration of half-maximal effect
In short: as §1

[7] = target: Cytochrome P450 2C19 (Homo sapiens) (UniProt P33261); experiment: qHTS for inhibitors of CYP2C19 against the NCATS DSHEA and TCM libraries (AID 1919974);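 note: luminescence from luciferin released by CYP2C19 oxidation of a pro-luciferin substrate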; note: potency is the fitted concentration of half-maximal effect
In short: as §1

[8] = KB-3-1 P-gp reporter qHTS against the NCATS DSHEA and TCM libraries (AID 1919975)
In short: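 Cell viability qHTS: 500 KB-3-1 cells/well, substances in titration, ~72 h, 37C; luminescent CellTiter-Glo read.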

[9] = target: Cytochrome P450 1A2 (Homo sapiens) (UniProt P05177); experiment: qHTS for inhibitors of CYPIA2 against the NCATS DSHEA and TCM libraries (AID 1919976); note: potency is the fitted concentration of half-maximal effect
In short: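 Reaction started with 1x NADPH regeneration solution and run 30-45 min, room temperature, protected from light, after compounds sat 15 min with CYP1A2 and pro-luciferin substrate. P450-Glo detection gave luminescence; furafylline served as control.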

[10] = qHTS Counterscreen for compound interference against the NCATS DSHEA and TCM libraries (AID 1919978); conditions: firefly luciferase detection reagent interference, luminescence;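 note: compounds preincubated with 1 µM D-luciferin or buffer before detection reagent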
In short: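 Interference check: test samples were incubated with D-luciferin (final 1 uM) or buffer only for 15 min, room temperature, in a qHTS titration up to 39.8 uM, then developed with detection reagent and read by luminescence.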

Cytochrome P450 3A4 (Homo sapiens), sequence (P08684 whole entry, looked up, canonical isoform): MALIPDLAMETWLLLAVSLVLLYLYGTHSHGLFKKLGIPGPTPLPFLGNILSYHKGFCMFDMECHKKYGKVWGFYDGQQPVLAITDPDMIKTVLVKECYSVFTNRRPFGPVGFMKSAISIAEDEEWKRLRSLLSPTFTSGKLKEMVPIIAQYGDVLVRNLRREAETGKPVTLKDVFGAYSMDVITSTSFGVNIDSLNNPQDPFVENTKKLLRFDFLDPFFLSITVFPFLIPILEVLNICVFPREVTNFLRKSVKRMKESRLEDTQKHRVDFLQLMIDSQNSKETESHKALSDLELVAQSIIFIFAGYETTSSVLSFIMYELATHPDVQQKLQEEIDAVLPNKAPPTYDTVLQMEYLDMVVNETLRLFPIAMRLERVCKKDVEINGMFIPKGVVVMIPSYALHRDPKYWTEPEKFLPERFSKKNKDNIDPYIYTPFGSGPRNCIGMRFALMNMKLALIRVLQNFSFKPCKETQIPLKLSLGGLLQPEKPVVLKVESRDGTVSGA
Cytochrome P450 2C9 (Homo sapiens), sequence (P11712 whole entry, looked up): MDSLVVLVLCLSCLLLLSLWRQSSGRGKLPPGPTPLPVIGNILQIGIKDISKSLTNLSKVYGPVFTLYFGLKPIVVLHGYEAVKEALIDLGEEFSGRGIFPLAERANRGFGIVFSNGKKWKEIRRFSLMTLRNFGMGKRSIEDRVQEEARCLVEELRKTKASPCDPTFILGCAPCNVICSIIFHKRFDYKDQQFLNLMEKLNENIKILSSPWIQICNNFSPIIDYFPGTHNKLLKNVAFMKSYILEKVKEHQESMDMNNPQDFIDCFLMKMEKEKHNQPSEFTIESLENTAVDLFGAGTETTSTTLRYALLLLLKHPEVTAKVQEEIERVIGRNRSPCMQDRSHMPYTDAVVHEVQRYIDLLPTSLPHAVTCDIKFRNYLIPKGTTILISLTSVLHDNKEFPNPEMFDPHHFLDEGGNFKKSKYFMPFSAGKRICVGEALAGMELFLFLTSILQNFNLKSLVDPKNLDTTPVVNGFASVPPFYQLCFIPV
Cytochrome P450 1A2 (Homo sapiens), sequence (P05177 whole entry, looked up): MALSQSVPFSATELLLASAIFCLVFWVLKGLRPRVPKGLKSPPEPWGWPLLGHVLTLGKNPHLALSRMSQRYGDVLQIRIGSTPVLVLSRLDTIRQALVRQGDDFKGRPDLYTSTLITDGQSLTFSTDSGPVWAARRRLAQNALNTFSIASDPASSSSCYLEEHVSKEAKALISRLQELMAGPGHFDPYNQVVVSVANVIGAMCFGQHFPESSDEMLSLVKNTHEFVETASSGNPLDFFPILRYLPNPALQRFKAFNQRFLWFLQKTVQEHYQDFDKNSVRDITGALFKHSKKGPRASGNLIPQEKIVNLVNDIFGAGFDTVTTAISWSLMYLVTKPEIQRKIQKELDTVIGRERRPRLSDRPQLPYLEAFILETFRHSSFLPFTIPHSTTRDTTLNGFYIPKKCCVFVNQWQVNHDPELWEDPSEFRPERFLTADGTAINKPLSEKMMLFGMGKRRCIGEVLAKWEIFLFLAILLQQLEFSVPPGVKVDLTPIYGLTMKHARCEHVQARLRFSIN
Cytochrome P450 2C19 (Homo sapiens), sequence (P33261 whole entry, looked up): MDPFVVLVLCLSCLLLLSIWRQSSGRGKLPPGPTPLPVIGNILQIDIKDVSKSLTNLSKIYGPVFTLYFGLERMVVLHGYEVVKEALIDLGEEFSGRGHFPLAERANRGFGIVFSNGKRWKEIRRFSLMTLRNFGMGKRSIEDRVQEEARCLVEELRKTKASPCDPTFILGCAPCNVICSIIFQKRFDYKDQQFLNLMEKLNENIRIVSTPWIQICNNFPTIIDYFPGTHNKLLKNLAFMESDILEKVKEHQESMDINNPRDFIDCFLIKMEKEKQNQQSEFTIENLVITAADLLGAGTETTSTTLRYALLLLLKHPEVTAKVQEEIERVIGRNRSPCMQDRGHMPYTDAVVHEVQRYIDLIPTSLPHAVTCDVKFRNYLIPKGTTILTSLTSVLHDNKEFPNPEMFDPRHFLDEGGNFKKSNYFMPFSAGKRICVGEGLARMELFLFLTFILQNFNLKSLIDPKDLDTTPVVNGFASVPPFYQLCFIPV
Cytochrome P450 2D6 (Homo sapiens), sequence (P10635 whole entry, looked up): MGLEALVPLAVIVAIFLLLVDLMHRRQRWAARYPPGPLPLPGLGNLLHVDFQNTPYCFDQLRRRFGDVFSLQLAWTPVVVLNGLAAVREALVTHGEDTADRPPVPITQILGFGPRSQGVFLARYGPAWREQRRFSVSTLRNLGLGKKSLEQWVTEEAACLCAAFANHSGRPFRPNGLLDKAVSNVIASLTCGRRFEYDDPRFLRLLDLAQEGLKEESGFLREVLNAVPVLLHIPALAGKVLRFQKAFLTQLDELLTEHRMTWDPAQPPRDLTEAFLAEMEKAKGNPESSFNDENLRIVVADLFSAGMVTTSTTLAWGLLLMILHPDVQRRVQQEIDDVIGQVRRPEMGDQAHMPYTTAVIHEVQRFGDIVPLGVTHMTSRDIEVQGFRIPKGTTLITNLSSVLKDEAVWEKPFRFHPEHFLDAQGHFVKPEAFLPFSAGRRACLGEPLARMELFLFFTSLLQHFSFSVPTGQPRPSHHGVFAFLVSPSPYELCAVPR

COc1cc(/C=C/C(=O)OCC2OC(OC3(CO)OC(CO)C(O)C3O)C(O)C(O)C2O)ccc1O (stereo not drawn)
Potency [1]: inactive | Potency [2]: inactive | Potency [3]: inactive

CSCC1OC(n2cnc3c(N)ncnc32)C(O)C1O (stereo not drawn)
Potency [1]: inactive | Potency [2]: inactive | Potency [3]: inactive

CC1=C[C@H](O)[C@H]2C(C)(C)CCC[C@]2(C)[C@@]1(O)CO
Potency [1]: inactive | Potency [2]: inactive | Potency [3]: inactive

COC(=O)C1=COC(OC2OC(CO)C(O)C(O)C2O)C2C(COC(=O)/C=C/c3ccc(O)c(O)c3)C(O)C(O)C12 (stereo not drawn)
Potency [1]: 2.51 µM (active) | Potency [2]: inactive | Potency [3]: inactive

CC(C)(O)C1CC=C(C(=O)OC[C@H]2O[C@@H](OC(=O)C3=CCC(C(C)(C)O)CC3)[C@H](O)[C@@H](O)[C@@H]2O)CC1 (stereo partly drawn)
Potency [1]: 4.12 µM (active) | Potency [2]: inactive | Potency [3]: inactive

NC[C@H]1CCC[C@@H](CNC(=O)[C@@H](Cc2c[nH]c3ccccc23)NC(=O)N2CCC3(C=Cc4ccccc43)CC2)C1
Potency [1]: inactive | Potency [2]: inactive | Potency [3]: inactive

CC(C)c1ccc2c(c1)C(=O)CC1C(C)(C(=O)O)CCCC21C (stereo not drawn)
Potency [1]: inactive | Potency [2]: inactive | Potency [3]: inactive

CC1(C)CC[C@]2(C(=O)O)CC[C@]3(C)C(=CCC4[C@@]5(C)C[C@@H](O)[C@H](O)[C@](C)(CO)C5CC[C@]43C)[C@@H]2[C@@H]1O (stereo partly drawn)
Potency [1]: inactive | Potency [2]: inactive | Potency [3]: inactive

O=C(OCC1=C[C@@H](O)[C@@H]2C=CO[C@@H](O[C@@H]3O[C@H](CO)[C@@H](O)[C@H](O)[C@H]3O)[C@H]12)c1ccc(O)cc1
Potency [4]: inactive | outcome [5]: inactive | Potency [6]: inactive | Potency [7]: inactive | outcome [8]: inactive | Potency [9]: inactive | max response [10]: -1.45%

CC(=O)O[C@@H]1C[C@@H](C)[C@](O)(CCC2=CC(=O)OC2)[C@@]2(C)CCCC(C)(C)C12 (stereo partly drawn)
Potency [4]: 4.47 µM (active) | outcome [5]: inactive | Potency [6]: 8.91 µM (active) | Potency [7]: 2.82 µM (active) | outcome [8]: inactive | Potency [9]: 3.98 µM (active) | max response [10]: -1.72%

CS(=O)(=O)c1ccccc1N1CCN(c2nc3c(c(=O)[nH]2)CSCC3)CC1
Potency [2]: inactive | Potency [3]: inactive

C[C@@H]1C(=O)O[C@H]2[C@H]1CC[C@@]1(C)C(=O)C=C[C@@](C)(O)[C@H]21
Potency [2]: inactive | Potency [3]: inactive

CC(C)CC(=O)NCCn1cc(C(=O)O)c(=O)cc1C(O)c1ccccc1 (stereo not drawn)
Potency [2]: inactive | Potency [3]: inactive

CC1CCC2C(C(=O)O)=CC3(O)CC(C)(C)CC123 (stereo not drawn)
Potency [2]: inactive | Potency [3]: inactive

COC(=O)[C@]1(C)CCC[C@@]2(C)C(=O)CC[C@H]3C(=O)C=C(CC[C@@H]21)C3O (stereo partly drawn)
Potency [2]: inactive | Potency [3]: inactive

COc1cc(/C=C/C(=O)O[C@H]2[C@@H]3C=CO[C@@H](O[C@@H]4O[C@H](CO)[C@@H](O)[C@H](O)[C@H]4O)[C@@H]3[C@@]3(CO)O[C@@H]23)ccc1O
Potency [2]: inactive | Potency [3]: inactive

C/C=C1\[C@H](O[C@@H]2O[C@H](CO)[C@@H](O)[C@H](O)[C@H]2O)OC=C(C(=O)O)[C@H]1CC(=O)OCCc1ccc(O)cc1
Potency [2]: inactive | Potency [3]: inactive

CC1=COC(OC2OC(CO)C(O)C(O)C2O)C2C(CO)CC(OC(=O)/C=C/c3ccc(O)cc3)C12 (stereo not drawn)
Potency [2]: inactive | Potency [3]: inactive

CC1CCC2(C(=O)O)CCC3(C)C(=CCC4C5(C)CCC(O)C(C)(C(=O)O)C5CCC43C)C2C1(C)O (stereo not drawn)
Potency [2]: inactive | Potency [3]: inactive

C=C(C)C(O)COc1ccc(CC(=O)O)cc1 (stereo not drawn)
Potency [2]: inactive | Potency [3]: inactive

O=C(O)c1cc(O[C@@H]2O[C@H](CO)[C@@H](O)[C@H](O)[C@H]2O)ccc1O
Potency [2]: inactive | Potency [3]: inactive

C[C@@H]1O[C@@H](O[C@H]2[C@@H]3C=CO[C@@H](O[C@@H]4O[C@H](CO)[C@@H](O)[C@H](O)[C@H]4O)[C@@H]3[C@@]3(CO)O[C@@H]23)[C@H](O)[C@H](O)[C@H]1OC(=O)/C=C/c1ccc(O)cc1
Potency [2]: inactive | Potency [3]: inactive

C/C=C/C=C/C(O)=C1/C(=O)[C@]2(C)C3/C(=C(O)/C=C/C=C/C)C(=O)C4(C)C1[C@]1(C)O[C@@]4(O)[C@@]3(C)O[C@@]12O
Potency [2]: inactive | Potency [3]: inactive

C[C@@H]1C[C@@H](O)[C@@]2(CO)C(CO)=CCC[C@@H]2[C@@]12C[C@@H](c1ccoc1)OC2=O
Potency [2]: inactive | Potency [3]: inactive

C[C@@]12CC3(S(=O)(=O)O)OC(O1)[C@]1(COC(=O)c4ccccc4)[C@H]3C[C@]21O[C@@H]1O[C@H](CO)[C@@H](O)[C@H](O)[C@H]1O
Potency [2]: inactive | Potency [3]: inactive
